153 variants from a collection of fitness landscapes (doi:10.1126/science.1257360) can be followed below.

Whole data set: some 140,000 sequences, median “enrichment ratio after two sorts for PhoP signalling” near 0, cut for the highest 2% near 11. Only a selection was taken, and the highest values are over-represented in it overall.

Sequences and labels used below:
B1: PhoQ; a variant is named by its letters at X, in order, P23837 (parent)
chain: MKKLLRLFFPLSLRVRFLLATAAVVLVLSLAYGMVALIGYSVSFDKTTFRLLRGESNLFYTLAKWENNKLHVELPENIDKQSPTMTLIYDENGQLLWAQRDVPWLMKMIQPDWLKSNGFHEIEADVNDTSLLLSGDHSIQQQLQEVREDDDDAEMTHSVAVNVYPATSRMPKLTIVVVDTIPVELKSSYMVWSWFIYVLSANLLLVIPLLWVAAWWSLRPIEALAKEVRELEEHNRELLNPATTRELTSLVRNLNRLLKSERERYDKYRTTLTDLTHSLKTPLXXLQXXLRSLRSEKMSVSDAEPVMLEQISRISQQIGYYLHRASMRGGTLLSRELHPVAPLLDNLTSALNKVYQRKGVNISLDISPEISFVGEQNDFVEVMGNVLDNACKYCLEFVEISARQTDEHLYIVVEDDGPGIPLSKREVIFDRGQRVDTLRPGQGVGLAVAREITEQYEGKIVAGESMLGGARMEVIFGRQHSAPKDE

The variants in this experiment derive from B1. The experiment in a line: enrichment ratio after two sorts for PhoP signalling (ratio (wild type AVST 3.29)); higher = more functional. The note with it: with PhoP (E. coli).
Turning to WRFE, the enrichment ratio was at most 0.25.
For IQAV the value was at most 0.25; for NVMV, at most 0.25; for CTCH, at most 0.25.
As to WLCH, the enrichment ratio is at most 0.25.
For the variant THCH, the enrichment ratio came out at 5.09.
For SHCH the value was 16; for SLCH, 11.6.
Turning to SHMH, the enrichment ratio worked out at 3.
For GTCH the value was 4.08; for TTCH, 15.
For KLCH the value was at most 0.25; for STCH, 12.6; for ITCH, at most 0.25.
Regarding YTCH, the enrichment ratio worked out at 0.285.
DCLL: the enrichment ratio is at most 0.25.
In the case of YWMV, the enrichment ratio was at most 0.25.
For YISQ the value was 0.456; for YEYI, at most 0.25.
For RIQD the value was at most 0.25; for APKL, at most 0.25.
For the variant KTLD, the enrichment ratio is at most 0.25.
With QTQN the figure was at most 0.25; with LCCT, at most 0.25.
With EDCL the figure was at most 0.25; with KEMG, at most 0.25; with SQQL, 2.28.
SLQL: the enrichment ratio is 5.85.
For SMQL the value was 12.1; for NIQL, at most 0.25; for KYQL, at most 0.25.
For SGQL the value was 12; for SAQL, 9.87; for YTQL, at most 0.25.
As for STQL, the enrichment ratio turned out to be 17.1.
For SIQL the value was 13.1.
Turning to QEQL, the enrichment ratio is at most 0.25.
For the variant QLRC, the enrichment ratio was at most 0.25.
With KRKR the figure was at most 0.25; with YDDH, at most 0.25; with EAQW, at most 0.25.
On to TNTS, for which the enrichment ratio worked out at 13.4.
With TNNK the figure was at most 0.25; with TNTA, 10.1.
With TNTI the figure was 15.8; with TNTH, 1.01; with TNTK, at most 0.25.
For TNTC the value was 11.6; for TNTD, at most 0.25.
Regarding TNIC, the enrichment ratio was at most 0.25.
For WEHT the value was at most 0.25.
For FCPF the value was at most 0.25; for IDMQ, at most 0.25.
For VSQK the value was at most 0.25.
On to TKCQ, for which the enrichment ratio amounted to 11.7.
AKCQ: the enrichment ratio amounted to 19.1.
For MKCQ the value was at most 0.25; for AICQ, 3.77.
For HKCQ the value was at most 0.25; for AWCQ, at most 0.25.
For PWVC the value was at most 0.25; for MMCL, 4.1.
Turning to TKCL, the enrichment ratio is 14.6.
For TKCS the value was 13.2; for HKCL, 3.32.
With KKCL, the enrichment ratio worked out at 1.66.
With TKCI the figure was 10.8; with MKCL, 16.5.
With AKCV the figure was 3.07.
With TKCV the figure was 30.6.
In the case of TKCE, the enrichment ratio worked out at 7.83.
On to KKCV, for which the enrichment ratio is at most 0.25.
With GGMT the figure was at most 0.25; with SKMP, at most 0.25; with GFDT, at most 0.25.
With WRTW the figure was at most 0.25; with DDAA, at most 0.25.
Regarding ARFW, the enrichment ratio was at most 0.25.
For GGAC the value was at most 0.25; for TGAC, 11.4.
With KYAC the figure was at most 0.25; with SPAC, at most 0.25; with AEFC, 6.7.
With KKAC the figure was at most 0.25; with VHAC, at most 0.25.
For NGAC, the enrichment ratio was at most 0.25.
Take AEAC: the enrichment ratio came to 43.5.
Turning to SIAC, the enrichment ratio is 13.
For AEYS the value was 1.65.
For AIAC, the enrichment ratio came out at 19.1.
With MDLS the figure was at most 0.25; with WPPG, at most 0.25.
For LANA the value was at most 0.25.
With GFDD the figure was at most 0.25; with LCAI, at most 0.25; with VLNL, at most 0.25.
Consider AAAC, for which the enrichment ratio was at most 0.25.
Consider RIAC, for which the enrichment ratio is at most 0.25.
For the variant AKAC, the enrichment ratio amounted to 19.7.
For WIAC the value was at most 0.25.
On to TIAC, for which the enrichment ratio amounted to 12.1.
For ADAC the value was 0.792; for MYGT, at most 0.25.
Take TEWY: the enrichment ratio is 0.326.
For MPYR the value was at most 0.25.
For YTMQ the value was 0.469; for TTQQ, 21.5; for YTHQ, at most 0.25.
With TTHP the figure was at most 0.25.
LTQQ: the enrichment ratio was at most 0.25.
With TTHQ the figure was 26.2.
For GYMQ the value was at most 0.25; for ITQQ, at most 0.25; for TTMQ, 30.4.
For YIIQ, the enrichment ratio was at most 0.25.
With QERY the figure was at most 0.25; with QQLY, at most 0.25; with CLCR, at most 0.25.
With VMKE the figure was at most 0.25; with VTRG, at most 0.25.
For QNQF the value was at most 0.25.
With YTLS, the enrichment ratio worked out at 4.88.
As for YTLT, the enrichment ratio was at most 0.25.
With TTLS the figure was 15.1.
TTPI: the enrichment ratio is 4.3.
For ITLT the value was at most 0.25; for YTLA, 4.01; for TTLA, 16.9.
For TTLT the value was 15.8; for CTLS, at most 0.25.
Take IYDI: the enrichment ratio is at most 0.25.
For EDSR the value was at most 0.25; for KMPM, at most 0.25; for YVSD, at most 0.25.
As to RQYR, the enrichment ratio was at most 0.25.
For HAKY the value was at most 0.25; for DMQN, at most 0.25; for MLWE, at most 0.25.
For MNAY the value was 17; for MNHF, 4.26.
As for MNNY, the enrichment ratio is 15.3.
For MNAQ the value was 11.8; for MNYI, 9.81.
For TNAQ the value was 4.37.
For MNYY the value was at most 0.25.
As for TNAY, the enrichment ratio was found to be 2.94.
With MNHP the figure was at most 0.25.
For FVVQ the value was at most 0.25; for PGYA, at most 0.25.
With ELDY the figure was at most 0.25; with FSCL, 8.2; with KSCL, at most 0.25.
As to SGDL, the enrichment ratio was at most 0.25.
